PubChem BioAssay AID2284205 (EPA ToxCast)
Active and inactive are the calls of the source. The calls were made as follows: active = hit-call score of the fitted dose curve at least 0.9, where 1 is the maximum; inactive = score below 0.9.

molecular target: Peroxisome proliferator-activated receptor gamma (Homo sapiens) (UniProt P37231); experiment: ERF_TW_NR_hPPARG: Eurofins (ERF) Nuclear Receptor (NR) Radioligand Binding LeadHunter Assay for human Peroxisome Proliferator-activated Receptor gamma (PPARg) Agonism, conducted at Taiwan lab site
Sequence (P37231 whole entry, looked up): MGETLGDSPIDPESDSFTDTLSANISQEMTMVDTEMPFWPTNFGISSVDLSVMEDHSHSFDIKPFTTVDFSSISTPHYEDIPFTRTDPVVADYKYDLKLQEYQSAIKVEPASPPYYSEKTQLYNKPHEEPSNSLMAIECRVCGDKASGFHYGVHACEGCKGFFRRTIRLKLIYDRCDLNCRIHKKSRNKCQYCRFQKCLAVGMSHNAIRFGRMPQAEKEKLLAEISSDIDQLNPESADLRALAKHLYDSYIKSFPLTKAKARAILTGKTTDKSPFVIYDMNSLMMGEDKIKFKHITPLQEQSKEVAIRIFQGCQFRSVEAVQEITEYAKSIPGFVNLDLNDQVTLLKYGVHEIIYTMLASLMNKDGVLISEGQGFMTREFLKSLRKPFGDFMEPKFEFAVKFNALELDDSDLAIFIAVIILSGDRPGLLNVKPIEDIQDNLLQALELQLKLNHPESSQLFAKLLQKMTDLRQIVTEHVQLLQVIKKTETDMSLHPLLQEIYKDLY
Protocol: ERF_TW_NR_hPPARG is a biochemical, single-readout assay that uses extracted gene-proteins in a cell-free assay. Measurements were taken 24 hour after chemical dosing in a 96-well plate. See PPARgamma Human NHR Binding (Agonist Radioligand) Assay, Panlabs.ERF_TW_NR_hPPARG is an assay component calculated from the ERF_TW_NR_hPPARG assay. It is designed to measure radioligand binding using a type of binding reporter as detected by scintillation counting with radiometry technology.Data from the assay component ERF_TW_NR_hPPARG was analyzed at the assay endpoint, ERF_TW_NR_hPPARG, in the positive analysis fitting direction relative to DMSO as the negative control and baseline of activity. Using a type of binding receptor, gain-of-signal activity can be used to understand changes in binding receptor as they relate to gene PPARG.To generalize the intended target to other relatable targets, this assay endpoint is annotated to the nuclear receptor intended target family, where the subfamily is non-steroidal.
Human recombinant PPARgamma-LBD expressed in insect cells are used in modified Tris-HCl buffer pH 7.2. A 0.03 ug aliquot is incubated with 5 nM [3H]Rosiglitazone and 1 ug anti-GST antibody for 24 hours at 4C. Non-specific binding is estimated in the presence of 10 uM rosiglitazone. Receptors are counted to determine [3H]Rosiglitazone specifically bound. Compounds are screened at 10 uM.Test Sample Requirements: Minimum for 1) Screen: 25 ul of 10 mM stock -OR- 1 mg (pre-weighed). 2) Dose Response: 60 ul of 10 mM stock -OR- 1 mg (pre-weighed).

AC50, active:
O=C(CC(=O)C(F)(F)C(F)(F)C(F)(F)F)c1cccs1 7.47 µM
O=C(O)C(F)(F)C(F)(F)C(F)(F)C(F)(F)C(F)(F)C(F)(F)C(F)(F)C(F)(F)Cl 13.4 µM
O=S(=O)(O)C(F)(F)C(F)(F)C(F)(F)C(F)(F)C(F)(F)C(F)(F)C(F)(F)F 31.7 µM
